# Measurements from article PMC4336329 (PLoS ONE, 2015).
# Among all 310,000 compounds or so, about 14,000 (4.5%) showed an effect of 50% or more. Effects have a minus sign here. This is one part of a sample in which strong results are shown more often than they occur.
# Target: human ether-à-go-go-related gene (hERG) potassium channel (human, UniProt Q12809)
# Assay: primary screen, population patch clamp on CHO cells stably expressing hERG; higher = less effect of the substance
# 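Note: peak tail current of the secondary pulse compared with the same well before compound.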
# Sequence of human ether-à-go-go-related gene (hERG) potassium channel (Q12809 whole entry, looked up): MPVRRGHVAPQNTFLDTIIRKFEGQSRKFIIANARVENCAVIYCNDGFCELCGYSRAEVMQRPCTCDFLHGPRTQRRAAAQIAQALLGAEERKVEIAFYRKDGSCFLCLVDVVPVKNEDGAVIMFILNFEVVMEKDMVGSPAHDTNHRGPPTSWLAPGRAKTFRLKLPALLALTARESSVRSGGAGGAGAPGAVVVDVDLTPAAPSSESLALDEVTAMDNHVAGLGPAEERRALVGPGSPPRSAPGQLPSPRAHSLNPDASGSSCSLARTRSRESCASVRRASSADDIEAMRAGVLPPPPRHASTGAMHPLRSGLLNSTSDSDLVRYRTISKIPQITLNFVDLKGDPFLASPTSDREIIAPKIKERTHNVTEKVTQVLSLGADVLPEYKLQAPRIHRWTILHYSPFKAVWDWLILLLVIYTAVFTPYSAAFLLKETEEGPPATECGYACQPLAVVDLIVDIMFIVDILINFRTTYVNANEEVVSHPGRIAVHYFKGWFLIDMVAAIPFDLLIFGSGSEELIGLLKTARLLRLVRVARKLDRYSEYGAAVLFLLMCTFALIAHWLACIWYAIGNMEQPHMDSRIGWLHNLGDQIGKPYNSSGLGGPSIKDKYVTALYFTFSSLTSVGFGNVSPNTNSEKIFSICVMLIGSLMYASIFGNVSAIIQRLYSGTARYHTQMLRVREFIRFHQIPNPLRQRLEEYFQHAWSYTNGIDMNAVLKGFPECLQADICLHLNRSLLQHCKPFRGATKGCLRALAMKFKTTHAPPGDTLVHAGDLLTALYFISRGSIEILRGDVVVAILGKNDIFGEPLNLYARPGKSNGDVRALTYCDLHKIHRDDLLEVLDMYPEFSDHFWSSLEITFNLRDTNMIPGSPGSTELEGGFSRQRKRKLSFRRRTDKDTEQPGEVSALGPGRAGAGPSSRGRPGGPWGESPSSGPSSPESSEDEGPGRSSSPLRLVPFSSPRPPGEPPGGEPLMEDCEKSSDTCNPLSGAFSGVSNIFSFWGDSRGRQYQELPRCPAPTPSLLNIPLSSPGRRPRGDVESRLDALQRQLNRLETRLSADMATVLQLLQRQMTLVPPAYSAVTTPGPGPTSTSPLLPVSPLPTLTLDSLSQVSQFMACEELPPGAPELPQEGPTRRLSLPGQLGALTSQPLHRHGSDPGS
row,Structure (SMILES),"hERG current change (%, negative = inhibition) at 10uM [%]"
1,Cc1cc(S(=O)(=O)N2CCC(NC(=O)C34CC5CC(CC(C5)C3)C4)CC2)ccc1-n1cnnn1,-15.2
2,COc1ccc(COCC(O)CN2CCC(C(N)=O)CC2)cc1OC (centres unmarked),-7.47
3,CC1=CC(=O)C=C(C)C1=NOC(=O)c1cccc([N+](=O)[O-])c1,9.59
4,COCCC(=O)N1CCC(n2nccc2NC(=O)c2ccccc2C)CC1,12.6
5,Nc1nc(CN2CCN(Cc3ccccc3)CC2)nc(N2CCCc3ccccc32)n1,-56.5
6,CCOC(=O)c1c(-c2ccccc2)oc2cc(CN(C)C)c(O)c(CN(C)C)c12,-41.5
7,COc1cc(NC(=O)C2CCCO2)c(OC)cc1NC(=O)c1ccccc1 (centres unmarked),8.17
8,Cc1ccc(O)c(NC(=O)c2ccc3c(c2)C(=O)N(Cc2ccco2)C3=O)c1,3.81
9,OCCN(CCO)CC(O)COc1ccc(Br)cc1 (centres unmarked),3.82
10,O=S(=O)(c1ccsc1)N1CC=C(c2ccccc2)CC1,15.7
11,CCCc1cc(=O)[nH]c(SCC(=O)N(CC)C2CCS(=O)(=O)C2)n1 (centres unmarked),13.2
12,O=C1CCCN1CCCNc1ncnc2sccc12,3.29
13,Cn1ccnc1SCc1ccc([N+](=O)[O-])cc1,-2.75
14,O=C(NC(=S)Nc1ccc(Oc2ccc(Cl)cc2)cc1)c1ccccc1,10.7
15,Cc1oc(-c2ccc(Cl)cc2)nc1CN1CCC(C(=O)NCCCN2CCCC(C)C2)CC1 (centres unmarked),-16.5
16,O=C(NCC(=O)N1CCN(c2ccccc2O)CC1)c1cccs1,3.84
17,CN(Cc1ccccc1Br)C(=O)CN1C(=O)NC2(CCCCCC2)C1=O,-11.1
18,COc1cc(OC)nc(Oc2ccccc2C(=O)Oc2ccc(C)cc2)n1,-25.1
19,CCCCC1C(C#N)=C(C)NC2=C1C(=O)CC(C)(C)C2 (centres unmarked),-9.68
20,CCN(CC(=O)Nc1cccc(OC)c1)C(=O)c1cccc(S(=O)(=O)N2CCc3ccccc32)c1,-1.63
21,Cc1ccc(C(=O)COC(=O)c2nc3nccc(C)n3n2)c(C)c1,-7.14
22,O=C1CSC(c2cn(-c3ccccc3)nc2-c2cc3ccccc3oc2=O)N1Cc1ccccc1 (centres unmarked),5.85
23,O=C(CNC(=O)c1ccc(Br)o1)NCc1ccccc1Cl,1.15

row,Structure (SMILES),"hERG current change (%, negative = inhibition) at 10uM [%]"
1,O=C1C2C3C=CC(C3)C2C(=O)N1Nc1ccc([N+](=O)[O-])cc1[N+](=O)[O-] (centres unmarked),3.34
2,COc1ccccc1NC(=O)CN1CCN(Cc2ccccc2)CC1,-67.6
3,Cc1ccccc1S(=O)(=O)N(CC(O)CN1CCCCC1)c1ccccc1 (centres unmarked),-71.7
4,Cc1cccc(OCC(O)Cn2c(=N)n(CCN3CCOCC3)c3ccccc32)c1.Cl (centres unmarked),-57.9
5,CN1CCN(CCCNC(=O)CCC(=O)N2CCOc3ccccc32)CC1,5.46
6,N=c1c(C(=O)NC2CCCC2)cc2c(=O)n3ccccc3nc2n1CCCN1CCOCC1,-78.2
7,Cc1nc(N2CCC(C(N)=O)CC2)c2nnn(Cc3ccccc3)c2n1,16.3
8,CC(C)C(=O)Nc1ccccc1N1CCN(C(=O)c2ccccc2)CC1,-14.2
9,Cc1[nH]nc2c1C1(CCC3(CC1)OCCO3)C(C#N)=C(N)O2,-0.214
10,COc1ccc(S(=O)(=O)N/N=C/c2ccc(OCCN3CCOCC3)c(OC)c2)cc1,1.42
11,Cc1ccccc1OCc1nnc(SCCN2CCCC2)n1-c1ccccc1.Cl,-65.3
12,CN(C)C(C)(C)C#CCC(c1ccccc1)c1ccccc1.Cl,-55.9
13,Cn1c(CCNC(=O)c2ccco2)nc2cc(NC(=O)c3ccco3)ccc21,-14.4
14,CCCc1cc(=O)oc2cc(C)cc(OCC(=O)NCc3cccnc3)c12,-44.4
15,CCn1c(SC)nnc1C1CCN(S(=O)(=O)c2ccc(OC)cc2)CC1,-4.3
16,Cc1cc(C(=O)N2CCN(c3ccc([N+](=O)[O-])cc3)CC2)n[nH]1,-78.5
17,COCCNC(=S)NN(c1ccccc1)c1ccccc1,-1.18
18,N#C/C(=C/c1cc[nH]c1)C(N)=S,14.2
19,Oc1ccc(/C=N/N=C(c2ccccc2)c2ccccc2)c(O)c1O,8.49
20,O=S(=O)(c1ccccc1)c1nc(-c2ccco2)oc1NCCCN1CCOCC1,-6.01
21,Cc1cc(C)c(NC(=O)Cn2nnc(C(=O)NCc3cccs3)c2N)c(C)c1,20
22,CCOC(=O)c1c(C)n(C)c2ccc(O)c(CN(C)C)c12.O=C(O)C(=O)O,-6.82
23,COc1ccccc1Nc1nc2ccccc2n1C,-3.73

row,Structure (SMILES),"hERG current change (%, negative = inhibition) at 10uM [%]"
1,O=C(CS(=O)(=O)c1ccccc1)Nc1nc(-c2ccc(F)cc2)cs1,16.6
2,Cc1ccc(NC(=O)c2ccc(Cl)cc2[N+](=O)[O-])nc1,6.4
3,COc1ccc(CCC(=O)NNC(=O)Nc2ccc(C(C)C)cc2)cc1,23.8
4,CCN1CCN(CCc2nc3cc([N+](=O)[O-])ccc3n2C)CC1,-16.9
5,Nc1ccn([C@H]2CS[C@@H](CO)O2)c(=O)n1,18
6,c1ccc(C2=Nn3c(nnc3-c3cc(-c4ccccc4)n[nH]3)SC2)cc1,6.46
7,COc1ccc2nc(NC(=O)Cn3cnc4c(=O)n(C)c(=O)n(C)c43)sc2c1,-67.9
8,CC(C)c1nc(N2CCN(C(=O)c3ccccc3)CC2)c(C#N)c2c1COC(C)(C)C2,-40.8
9,O=C(O)c1cc2c(cn1)[nH]c1ccccc12,10.9
10,COc1ccccc1CNC(=O)Cn1ccc2cc(S(=O)(=O)N3CCCC3)ccc21,-3.32
11,O=C(c1csc2c1CCCC2)N1CCN(c2ccccc2)CC1,-14.8
12,O=C(c1cc(C(=O)N2CCN(c3ccc(F)cc3)CC2)cc([N+](=O)[O-])c1)N1CCN(c2ccc(F)cc2)CC1,-26.2
13,c1ccc(CNc2ncnc3sc4c(c23)CCC4)nc1,-19.8
14,CNc1cncc(C(=O)O)c1,7.43
15,CCCC(=O)NCCc1nc2cc([N+](=O)[O-])ccc2n1C,-16.4
16,Cc1ccc(NS(=O)(=O)c2cccc(C(=O)NCC3(N(C)C)CCCCC3)c2)cc1,-22.4
17,COc1ccc(CCC(=O)N2CCN(C(=O)c3ccccc3)CC2)cc1,5.76
18,Cc1ccc(S(=O)(=O)Nc2c(NC3CCCCC3)c3ccccc3oc2=O)c(C)c1,-19.6
19,Fc1ccc(NC(=S)NC2CCN(Cc3ccccc3)CC2)cc1,-30
20,COc1cnc(-c2ccccn2)nc1Oc1ccc(C(C)(C)C)cc1,-2.72
21,CCN(CC)CCCn1c2c(c(SCC(=O)Nc3nc4ccccc4s3)nc1=O)CCC2,-71.2
22,CCn1c(C(C)NC(=O)Cc2ccccc2)nc2ccccc21 (centres unmarked),-2.26
23,CCCC[N+]12CCC(CC1)C(Cc1ccccc1)C2.[Br-] (centres unmarked),21.9

row,Structure (SMILES),"hERG current change (%, negative = inhibition) at 10uM [%]"
1,COc1ccccc1/C=C\C=N\NC(=O)CCn1nnc2ccccc21,-3.44
2,O=C(CCC(=O)c1ccc(F)cc1)NC1CCCN(Cc2ccccc2F)C1 (centres unmarked),-19.4
3,Cc1ccccc1NC(=O)N1CCC(C(=O)c2ccc(F)cc2)CC1,-16.3
4,CN1C[C@@H]2C(c3ccc(C(F)(F)F)cc3)C3(c4ccccc4)CC2(C3)[C@H]1c1ccccc1 (some centres unmarked),-1.14
5,O=C(C1CC1)N1CCc2cc(Br)cc(S(=O)(=O)NCc3ccc4c(c3)OCO4)c21,-64.8
6,CCn1c(SCC(=O)c2ccc3ccccc3c2)nnc1-c1cccs1,-8.29
7,COc1ccc(/C=C2\SC(=S)N(Cc3cccnc3)C2=O)cc1C,-3.04
8,Cc1cc(C)n(-c2nc(C(=O)O)cs2)n1,17.7
9,Cc1ccc(Nc2nnc(SCC(=O)NC3CC3)s2)cc1,9.41
10,O=C(NCC(c1ccco1)N1CCOCC1)c1cccc([N+](=O)[O-])c1 (centres unmarked),12.7
11,Cc1cc(S(=O)(=O)NCCc2ccccc2)ccc1-n1cnnn1,-17.1
12,CC(C)(C)c1ccc(C(=O)NC2CCN(Cc3ccccc3)CC2)cc1,-65.3
13,COC(=O)C(C(C)C)N1CCc2c(C)nc3c(C#N)cnn3c21 (centres unmarked),13.9
14,O=C(Nc1ccc(F)cc1)N1CCN(c2ccc3nnc(-c4ccc(F)cc4)n3n2)CC1,-73.5
15,CN1CCN(CCNC(=O)Nc2ccc(Cl)cc2)CC1,-0.17
16,COc1ccc(C(=O)NC(=S)NCc2cccnc2)cc1Cl,-1.7
17,CCC(=O)c1ccccc1OCCN1CCN(Cc2ccccc2)CC1.O=C(O)C(=O)O,-59.1
18,Cc1ccc(S(=O)(=O)N2CCN(Cc3cc(=O)n4ccccc4n3)CC2)c(C)c1,-80.6
19,O=C1[C@H]2CC3CCC2(O3)[C@@H]2OCCCN12 (some centres unmarked),4.02
20,CC(C)Oc1cccc(NC(=O)c2cnccc2C(F)(F)F)c1,-0.311
21,CCOCCN1CCN(c2nnc3n2-c2ccc(Cl)cc2C(c2ccccc2Cl)=NC3)CC1.O=CO,-76.5
22,COc1ccc(N2CCN(C(=O)C3(S(=O)(=O)c4ccc(C)cc4)CC3)CC2)cc1,-53.7
23,COc1ccc(C(C)=O)cc1COC(=O)CNC(=O)c1ccc(Cl)cc1,-4.06
